Laboratory results taken from PubChem BioAssay AID720697 (Broad Institute, 2013).
Results with a measured potency or affinity are listed apart. Results filed as inconclusive are left out. Active and inactive are the calls of the source.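 The calls were made as follows: active = signal loss with fitted half-maximal concentration at or below twice the top valid tested dose in every test run; inconclusive = runs disagree, flat 30 to 70% signal loss, or poor fit; inactive = all runs flat, opposite direction, or potency beyond limit.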

test: general mammalian cell viability loss – inhibitor set, cherry-pick, set 2, cytotoxicity control for miR-122 modulator project, dose response (AID 720697); conditions: HEK293T viability, CellTiter-Glo luminescence, 48 h; series mostly up to 26 µM;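 also: 0% = median of neutral control wells and -100% = MG132 positive control wells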

Structure (SMILES)	outcome	activity change, negative = cytotoxicity
CCN(C[C@@H]1[C@@H](c2ccc(C3=CCCCC3)cc2)[C@@H](CO)N1CC1CC1)C(C)=O	inactive	
NC(=O)c1cn(-c2ccccc2)nc1-c1cc2ccccc2oc1=O	inactive	
C[C@H](CO)N1C[C@H](C)[C@H](CN(C)CC2CCCCC2)OCCCC[C@H](C)Oc2ccc(NC(=O)Nc3cccc4ccccc34)cc2C1=O	inactive	
CO[C@@H]1CN(C)C(=O)c2ccc(NC(=O)Nc3ccc(C(F)(F)F)cc3)cc2OC[C@H](C)NC[C@H]1C	inactive	
COC(=O)C[C@@H]1CC[C@H]2[C@@H](COc3ccc(NC(=O)c4ccc(F)c(F)c4)cc3C(=O)N2C)O1	inactive	
CC1(C)CC(=O)c2cnc(NC(=O)c3ccco3)nc2C1	inactive	
CC(=O)Nc1ccc(S(=O)(=O)Nc2ccc(S(=O)(=O)Nc3nc(C)cc(C)n3)cc2)cc1	inactive	
COc1ccc(NC(=O)COC(=O)CCCc2c[nH]c3ccccc23)cc1	inactive	
Cc1cc(C(=O)Nc2cccc(O)c2)co1	inactive	
O=C(NCCCN1CCCC1)c1ccc(CSCc2cccc(Cl)c2)o1	inactive	
C[C@H]1CN([C@@H](C)CO)C(=O)c2cc(C#Cc3cccnc3)cnc2O[C@H]1CN(C)S(=O)(=O)c1ccccc1F	inactive	
CN1C(=O)c2cc(NC(=O)c3cccs3)ccc2OC[C@H]2O[C@H](CC(=O)NCC(F)(F)F)CC[C@H]21	inactive	
Cc1cc(C)cc(Oc2ccc(NC(=O)C3CC=CCC3C(=O)O)cc2)c1 (centres undefined)	inactive	
C[C@@H]1CN([C@H](C)CO)S(=O)(=O)c2ccc(C#Cc3ccccc3F)cc2O[C@@H]1CN(C)C(=O)Cc1ccncc1	inactive	
CC(=O)Nc1ccc2c(c1)C(=O)N(C)[C@H]1CC[C@@H](CC(=O)NCc3ccc4c(c3)OCO4)O[C@@H]1CO2	inactive	
COCC(=O)Nc1ccc2c(c1)C(=O)N(C)[C@@H]1CC[C@@H](CC(=O)NCc3ccc(OC)cc3)O[C@H]1CO2	inactive	
CCNC(=O)Nc1ccc2c(c1)C(=O)N(C)[C@H]1CC[C@H](CC(=O)Nc3cccc(F)c3)O[C@@H]1CO2	inactive	
CCCNC(=O)Nc1ccc2c(c1)OC[C@@H](C)N(CCC)C[C@H](C)[C@H](OC)CN(C)C2=O	inactive	
COCC(=O)N1C[C@H]2[C@@H](c3ccccc31)[C@H](CO)N2C(=O)Nc1ccccc1Cl	inactive	
O=C(NC[C@H]1[C@@H](c2ccccc2)[C@@H](CO)N1CC1CCCC1)c1ccncc1	inactive	

Structure (SMILES)	outcome	activity change, negative = cytotoxicity
Cc1ccc(S(=O)(=O)NCCCNS(C)(=O)=O)cc1	inactive	
CN1C(=O)c2cc(NC(=O)Nc3ccccc3Cl)ccc2OC[C@H]2O[C@H](CC(=O)O)CC[C@H]21	inactive	
COCC(=O)Nc1ccc2c(c1)C(=O)N(C)[C@@H]1CC[C@H](CC(=O)NC3CCCC3)O[C@H]1CO2	inactive	
COc1cccc(-c2csc(N3CCN(CC(=O)Nc4ccc5c(c4)OCO5)CC3)n2)c1	inactive	
COC(=O)C[C@H]1CC[C@H]2[C@H](COc3ccc(NC(=O)c4cccc(F)c4)cc3C(=O)N2C)O1	inactive	
CN(C)CCNC(=O)C1CC(=O)N(c2ccc(F)c(Cl)c2)C1 (centres undefined)	inactive	
CN1C(=O)c2cc(NC(=O)c3cccs3)ccc2OC[C@@H]2O[C@H](CC(=O)NCC(F)(F)F)CC[C@H]21	inactive	
CO[C@@H]1CN(C)C(=O)c2ccc(NS(=O)(=O)c3cccc(F)c3)cc2OC[C@@H](C)NC[C@H]1C	inactive	
C=CCc1c(OC)ccc2ccc(=O)oc12		-1.92% [at 6 µM] (inactive)
C/C=C/c1ccc2c(c1)O[C@@H](CN(C)CC1CCCC1)[C@H](C)CN([C@@H](C)CO)S2(=O)=O	inactive	
O=C(Cc1cccnc1)N1[C@@H](CO)[C@@H]2c3ccccc3NC[C@@H]21	inactive	
COc1ccc(S(=O)(=O)Nc2cccc3c2O[C@H](CN(C)CC2CCCCC2)[C@@H](C)CN([C@H](C)CO)C3=O)cc1	inactive	
CN1C(=O)c2cc(NC(=O)c3ccc(C(F)(F)F)cc3)ccc2OC[C@H]2O[C@H](CC(=O)O)CC[C@@H]21	inactive	
Cc1cc(C(C)(C)C)cc(S(=O)(=O)NCCc2ccncc2)c1C	inactive	
CC(C)Oc1ccc(CNCCC2(C(C)C)CCOC(C)(C)C2)cc1 (centres undefined)	inactive	
C[C@@H]1CN([C@H](C)CO)C(=O)c2cccc(NC(=O)c3ccc(-c4nccs4)cc3)c2O[C@H]1CN(C)S(=O)(=O)c1ccc(F)cc1	inactive	
CO[C@H]1CN(C)C(=O)c2cc(NC(=O)c3cccc(Oc4ccccc4)c3)ccc2OC[C@@H](C)NC[C@H]1C	inactive	
COc1ccc(S(=O)(=O)Nc2cc(C)cc(C)n2)c2ccccc12	inactive	
CCN(C[C@@H]1[C@@H](c2ccccc2)[C@@H](CO)N1S(C)(=O)=O)C(=O)C1CC1	inactive	
